Screens (PubChem)
This is a sample that favours compounds with a hit; in the whole collection about 2.2% have one here.
EWS-Fli inh – EWS/Fli transcriptional activity inhibition. A673 NR0B1-luciferase reporter, viability-normalised. inhibition, % at 12.6 µM. hit rate 0.67% among 350,000;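 active means mean inhibition of at least 50% after viability correction, with every replicate also passing that limit; inconclusive means mean reaches 50% but only one of two replicates passes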;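 further: firefly luciferase signal divided by Alamar Blue viability fluorescence both relative to DMSO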
EBV LMP1 NFkB – inhibitors of Epstein-Barr LMP1-induced NF-kappaB reporter. LMP1-induced NF-kappaB luciferase reporter cells, luminescence. inhibition, % at 12.5 µM. hit rate 0.69% among 350,000. AID 504558; in the data active means inhibition above about 41%; inconclusive means no clear call, values can overlap the other calls;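 further: 0% = neutral control wells and 100% = reference inhibitor control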
MITF TRPM1 inh – inhibitors of MITF-driven TRPM1 promoter in melanoma cells | inhibition, % at 12.5 µM | hit rate 0.83% among 330,000 | SK-MEL-5 TRPM1 promoter luciferase, 24 h | AID 488899;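 active means mean inhibition across replicates of 60% or more, whatever share of single replicates reaches that level; inconclusive means some that reach 60%, reason not given; inactive means mean inhibition across replicates below 60%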
LGR2 antag – blocks bursicon-induced cAMP signaling via Drosophila LGR2; HEK293 LGR2, CRE-luciferase, bursicon-stimulated, 4 h; hit rate 0.35% among 380,000; inhibition, % at 9.99 µM; AID 720647;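 active means drop in luminescence signal, shown as inhibition above about 50% in the replicate tests, limit read from the data, passing the limit was not always enough; inconclusive means probably only some replicates passing the limit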;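 further: agonist challenge used bursicon conditioned medium at about half maximal strength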
PAX8 inh HTS – PAX8 transcriptional activity inhibition. AID 652154. RMG-I TPO-luciferase reporter, SteadyGlo, 24 h. inhibition, % at 12.6 µM. hit rate 1.2% among 360,000;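 active means mean replicate inhibition at least 60% with every replicate also reaching 60%; inconclusive means only one of the two criteria is met; inactive means mean below 60% and not all replicates reaching 60%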;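 further: luciferase light reporting Pax8 driven TPO promoter activity; plate controls were median of neutral control wells for no effect and mitoxantrone controls for full effect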
Shn3 3UTR inh – reduces Shn3 3'UTR luciferase signal in osteoblasts; Clone20 osteoblast Shn3 3'UTR firefly luciferase, 24 h; inhibition, % at 12.5 µM; hit rate 0.52% among 360,000;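 active means mean inhibition of at least 75% with every replicate also reaching 75%; inconclusive means mean inhibition at least 75% but some replicate below; inactive means mean inhibition below 75%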;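 further: 0% = median of neutral control wells and 100% = pilot-screen positive control compound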
Active calls of the source: *; ? = inconclusive; . = no result shown; ! = not active in a repeat.

SMILES	EWS-Fli inh	EBV LMP1 NFkB	MITF TRPM1 inh	LGR2 antag	PAX8 inh HTS	Shn3 3UTR inh
COc1ccc2c3c([nH]c2c1)[C@@H](CO)N(C(=O)Nc1ccccc1F)CC31CCN(C(=O)C2CC2)CC1	15	.	.	-10	-2	.
C[C@H]1CN([C@@H](C)CO)C(=O)c2cc(NC(=O)Nc3ccccc3)ccc2O[C@@H]1CN(C)C(=O)Nc1cccc2ccccc12	11	.	.	4	.	.
Cc1ccc(-c2nc(C(Cl)Cl)c3ccccc3n2)cc1	59*	-21	17	-35	-8	55
Cc1ccc(S(=O)(=O)Nc2ccc3c(c2)CC(=O)N([C@@H](C)CO)C[C@H](C)[C@H](CN(C)Cc2ccc(Cl)c(Cl)c2)O3)cc1	69*	.	.	30	6	.
O=C(/C=C/c1cccnc1)c1ccccc1O	16	7	0	3	13	13
O=C(c1ccc2c(c1)OCO2)N1CC2(C1)[C@H](c1ccccc1)[C@@H](CO)N2C(=O)C1CCC1	5	.	.	10	7	.
C[C@H](O)C#Cc1ccc2c(c1)O[C@@H](CN(C)Cc1ccc(-c3ccccc3)cc1)[C@@H](C)CN([C@@H](C)CO)S2(=O)=O	-14	.	.	-7	89*	.
O=C(NC[C@H]1CC[C@@H]2[C@@H](CN2Cc2cccc(Cl)c2)O1)C1CC1	-5	.	.	.	-20	.
CCN1CCN(CCCNC(=O)c2ccc3c(Cl)c4c(nc3c2)CCCC4)CC1	7	-1	92*	22	9	-1
CCc1cc(Cl)c(OC)c(C(=O)NC[C@@H]2CCCN2CC)c1O	18	71*!	-15	-1	2	-2
N#CC1=C(N)C(C#N)(C#N)C(c2cccnc2)C2CC(c3ccccc3)CC=C12 (configuration not stated)	.	55*	5	.	.	14
C[C@H]1CN([C@@H](C)CO)C(=O)c2cc(NS(C)(=O)=O)ccc2O[C@H]1CN(C)Cc1ccc(C(=O)Nc2ccccc2N)cc1	14	.	.	-6	.	.
C[C@H]1CN([C@@H](C)CO)C(=O)c2cccc(NC(=O)c3nc4ccccc4s3)c2O[C@@H]1CN(C)Cc1ccc(-c2ccccc2)cc1	-3	.	.	17	.	.
COc1ccc(/C=N/NC(=O)CCn2cnc(-c3ccccc3)c2-c2ccccc2)cc1	51*	18	-2	-10	18	-7
O=C(O)c1ccc(C(=O)Nc2ccc(F)cc2)cc1	-2	-4	106*	-20	-30	8
C/C(=N\NC(=O)c1ccc(Cl)c(Cl)c1)c1ccccn1	-1	73*	65*	15	63*	91*
COc1ccc(Cl)cc1C(=O)O/N=C(\N)c1ccccn1	-57	-56	-23	-58	-33	-70
C[C@@H]1CN([C@@H](C)CO)C(=O)Cc2cc(NC(=O)Cc3ccccc3)ccc2O[C@@H]1CN(C)Cc1ccc(-c2ccccc2)cc1	17	.	.	-20	51	.
N#C/C(=C/c1ccco1)C(N)=S	-5	3	-4	-4	2	-14
O=C(C[C@H]1CC[C@@H](NC(=O)c2cccnc2)[C@H](CO)O1)NCc1ccncn1	1	.	.	2	-9	.
CCOc1ccccc1CNC(=O)C1CCCN(c2nnc(C)c3c(C)n(-c4ccccc4)nc23)C1 (configuration not stated)	63*	24	81*	-13	81*	58
CN(C)CCCNc1c2c(nc3ccccc13)CCC2	21	-8	-13	-22	2	-1
CC(=O)N(C)C[C@@H]1Oc2ncc(C#C[C@@H](C)O)cc2C(=O)N([C@H](C)CO)C[C@H]1C	-10	.	.	10	.	.
Cc1ccc2c(C(=O)CCl)c(C)[nH]c2c1	9	4	69*	-9	23	-20
COc1ccccc1/C=C1\CCCC2=C1Nc1nnnn1C2c1ccccc1OC (configuration not stated)	.	-12	50	10	-2	91*
SMILES	EWS-Fli inh	EBV LMP1 NFkB	MITF TRPM1 inh	LGR2 antag	PAX8 inh HTS	Shn3 3UTR inh
COc1ccc(CN2C(=O)c3cccnc3C2Nc2cc(Cl)ccc2OC)cc1 (configuration not stated)	.	66*	-2	-19	.	3
CCCCCOc1ccc(Br)cc1CSC(=N)N	48	23	39	?	55	89*
COc1ccc(NC(=O)C(=O)NCC2CCCN2S(=O)(=O)c2cc(C)ccc2C)cc1 (configuration not stated)	57*	9	31	10	34	26
COc1ccc(S(=O)(=O)N2C[C@@H](O)COC[C@@H]3O[C@H](CC(=O)N(C)C)CC[C@H]32)cc1	-12	.	.	7	4	.
CCCNC(=O)Nc1ccc2c(c1)C(=O)N(C)C[C@H](OC)[C@@H](C)CN(C(=O)c1ccccc1F)[C@H](C)CO2	-5	.	.	9	.	.
COc1cc(C(=O)NCCOc2cc(C)cc(C)c2)cc(OC)c1OC	53*	-9	12	2	14	7
C#CC(=O)CC1(CN(Cc2ccccc2)C(=O)OC(C)(C)C)CCCCC1	15	-5	5	-15	76*	21
COc1ccc(NC(=O)N(C)C[C@H]2OCCCC[C@@H](C)Oc3ccc(NS(=O)(=O)c4c(C)noc4C)cc3C(=O)N([C@@H](C)CO)C[C@H]2C)cc1	7	.	.	-17	9	.
O=C(c1ccncc1)N1CC(=O)N2[C@H](C1)[C@@H](c1ccc(-c3ccccc3)cc1)[C@@H]2CO	54*	.	.	-13	-12	.
O=C(N[C@@H]1CC[C@H](CCNS(=O)(=O)c2ccccc2)O[C@@H]1CO)c1cccc(F)c1	-2	.	.	4	2	.
O=C(CCN1C(=O)/C(=C\C=C\c2ccccc2)SC1=S)Nc1ccccc1C(=O)O	.	-12	4	-16	-3	5
CN(C)CCCN1c2ccccc2Sc2ccc(Cl)cc21	5	49*!	-16	16	2	-11
C[C@@H]1CCCCO[C@H](CN(C)Cc2ccccc2)[C@@H](C)CN([C@H](C)CO)C(=O)c2cc(NC(=O)CCCCCC(=O)Nc3ccccc3N)ccc2O1	-20	.	.	8	14	.
C[C@H]1CCCCO[C@@H](CN(C)Cc2ccc(C(F)(F)F)cc2)[C@@H](C)CN([C@@H](C)CO)C(=O)c2cc(NS(=O)(=O)c3ccccc3)ccc2O1	-19	.	.	-10	87*	.
COC(=O)c1cccc(NC(=O)/C=C/c2ccc([N+](=O)[O-])cc2)c1	70*	14	18	1	-44	-10
CC1CCN(c2ccc(NC(=O)c3ccc([N+](=O)[O-])o3)cc2)CC1	13	-126	81*	2	36	91*
Cc1ccc(Cl)cc1N1CCN(C(=O)c2cn(C)c(=O)c3c2c2ccccc2n3C)CC1	54*	21	-3	7	.	12
C[C@@H]1CCCCO[C@H](CN(C)Cc2ccncc2)[C@H](C)CN([C@H](C)CO)C(=O)c2cc(NC(=O)Nc3ccc(C(F)(F)F)cc3)ccc2O1	19	.	.	-6	95*	.
Cc1sc2ncnc(NCC3COc4ccccc4O3)c2c1C (configuration not stated)	.	49*	32	12	22	74
c1cc2c(cc1C1CCCCC1)c1c3n2CCCNC3CCC1 (configuration not stated)	.	-36	99*	.	.	-2
CN1C(=O)c2cc(NC(=O)C3CC3)ccc2OC[C@H]2O[C@H](CC(=O)NCC3CCCCC3)CC[C@@H]21	3	.	.	16	0	.
